Test results taken from PubChem BioAssay AID1159580 (chemical genetic matrix, 2015).
Out of some 5,500 compounds screened, about 2,000 (36%) were called active. Not shown: some 18% with an inconclusive outcome. Rule as the data show it: active = normalized growth mostly below about 0.91 (no sharp cut-off); inconclusive = no clear call, values can overlap the other calls; inactive = mostly above about 0.92. This is one part of the list.

Assay: chemical genetic growth profiling, strain panel (AID 1159580);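 also: tested at 20 µM; growth read once vehicle control cultures reached saturation at 30 °C; 1 = growth at the plate median or of vehicle wells; lower values mean less growth of the strain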
Details: S. cerevisiae deletion strains, growth OD

Measured: normalized growth

CSc1nnc(COc2ccc(C)c3c2CCC3)n1-c1ccccc1
inactive: locus YAR019C, strain CDC15, stronger effect = lower value 0.982 | locus YBL105C, strain PKC1, stronger effect = lower value 0.98 | locus YBR135W, strain CKS1, stronger effect = lower value 0.986 | locus YBR136W, strain MEC1, stronger effect = lower value 0.984 | locus YBR160W, strain CDC28, stronger effect = lower value 0.984 | locus YDL017W, strain CDC7, stronger effect = lower value 0.991 | locus YDL028C, strain MPS1, stronger effect = lower value 0.991 | locus YDL101C, strain DUN1, stronger effect = lower value 0.974 | locus YDL108W, strain KIN28, stronger effect = lower value 0.992 | locus YDL132W, strain cdc53, stronger effect = lower value 0.98 | locus YDL214C, strain PRR2, stronger effect = lower value 0.96 | locus YDR052C, strain DBF4, stronger effect = lower value 0.98 | locus YDR054C, strain cdc34, stronger effect = lower value 0.976 | locus YDR226W, strain ADK1, stronger effect = lower value 0.977 | locus YDR477W, strain SNF1, stronger effect = lower value 0.972 | locus YER123W, strain YCK3, stronger effect = lower value 0.96 | locus YER133W, strain GLC7, stronger effect = lower value 0.941 | locus YFL009W, strain cdc4, stronger effect = lower value 0.974 | locus YFL029C, strain CAK1, stronger effect = lower value 0.981 | locus YFR003C, strain YPI1, stronger effect = lower value 0.979 | locus YFR019W, strain FAB1, stronger effect = lower value 0.978 | locus YFR028C, strain CDC14, stronger effect = lower value 0.978 | locus YGR040W, strain KSS1, stronger effect = lower value 0.962 | locus YGR052W, strain FMP48, stronger effect = lower value 1.05 | locus YGR092W, strain DBF2, stronger effect = lower value 0.948 | locus YHR030C, strain SLT2, stronger effect = lower value 1.1 | locus YHR079C, strain IRE1, stronger effect = lower value 1.05 | locus YHR082C, strain KSP1, stronger effect = lower value 1.02 | locus YHR205W, strain SCH9, stronger effect = lower value 0.972 | locus YIL147C, strain SLN1, stronger effect = lower value 0.987 | locus YJL095W, strain BCK1, stronger effect = lower value 1.03 | locus YJL128C, strain PBS2, stronger effect = lower value 0.931 | locus YJL157C, strain FAR1, stronger effect = lower value 0.968 | locus YJR016C, strain ILV3, stronger effect = lower value 0.988 | locus YJR066W, strain TOR1 (second series), stronger effect = lower value 0.934 | locus YJR066W, strain TOR1, stronger effect = lower value 1.07 | locus YKL048C, strain ELM1, stronger effect = lower value 0.964 | locus YKL067W, strain YNK1, stronger effect = lower value 0.966 | locus YKL101W, strain HSL1, stronger effect = lower value 0.964 | locus YKL193C, strain SDS22, stronger effect = lower value 0.98 | locus YKL203C, strain TOR2, stronger effect = lower value 1.04 | locus YLR113W, strain HOG1, stronger effect = lower value 0.924 | locus YLR133W, strain CKI1, stronger effect = lower value 0.979 | locus YLR403W, strain SFP1, stronger effect = lower value 0.968 | locus YML070W, strain DAK1, stronger effect = lower value 0.966 | locus YMR001C, strain CDC5, stronger effect = lower value 0.98 | locus YMR205C, strain PFK2 (second series), stronger effect = lower value 0.974 | locus YMR277W, strain FCP1, stronger effect = lower value 0.98 | locus YNL006W, strain LST8, stronger effect = lower value 0.98 | locus YNL020C, strain ARK1, stronger effect = lower value 0.976 | locus YNL161W, strain CBK1, stronger effect = lower value 0.982 | locus YNL183C, strain NPR1, stronger effect = lower value 1.05 | locus YNL207W, strain RIO2, stronger effect = lower value 0.979 | locus YNL222W, strain SSU72, stronger effect = lower value 0.985 | locus YNL307C, strain MCK1 (second series), stronger effect = lower value 0.968 | locus YOL078W, strain AVO1, stronger effect = lower value 0.987 | locus YOL136C, strain PFK27, stronger effect = lower value 0.963 | locus YOR061W, strain CKA2, stronger effect = lower value 0.959 | locus YOR119C, strain RIO1, stronger effect = lower value 0.992 | locus YOR231W, strain MKK1, stronger effect = lower value 1.02 | locus YOR329C, strain SCD5, stronger effect = lower value 0.987 | locus YPL031C, strain PHO85, stronger effect = lower value 0.961 | locus YPL153C, strain RAD53, stronger effect = lower value 0.959 | locus YPL204W, strain HRR25, stronger effect = lower value 0.967 | locus YPL209C, strain IPL1, stronger effect = lower value 0.983 | locus YPL256C, strain CLN2, stronger effect = lower value 0.995 | locus YPR025C, strain CCL1, stronger effect = lower value 0.984 | locus YPR106W, strain ISR1, stronger effect = lower value 0.98 | locus YPR111W, strain DBF20, stronger effect = lower value 0.97 | strain NNK1, stronger effect = lower value 0.975 | strain TSCII, stronger effect = lower value 0.974
